# High-throughput results from PubChem.
# Compounds with a hit are over-represented: about 1.1% of the library has one in this group of screens.
# HDAC3 inhib = HDAC3 deacetylase inhibitors, primary screen, biochemical, fluorescence, cell-free homogeneous; Histone deacetylase 3 (Homo sapiens), O15379; recombinant HDAC3, fluorogenic peptide/trypsin coupled; inhibition, % at 8.3 µM; 320,000 compounds, 0.15% hits; AID 2718, 2010; in the data active means inhibition above about 26%, passing the limit was not always enough
# IDE cell activ = human IDE activators in live cells, primary screen, fluorescence polarization, HEK cells, FAbeta-B substrate; FAbeta-B cleavage; 0% vehicle, 100% cell-free pure enzyme wells; activation, % at 5.96 µM; 340,000 compounds, 0.073% hits; AID 493087, 2011;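 active means activation above the mean of all tested compounds plus 3 SD, set per screening campaign, cut at about 17% in these data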
# LANA-H2B inh = blockers of LANA interaction with H2A/H2B – biochemical, FP readout, HTS, primary screen; Protein LANA1 (Human herpesvirus 8 type P (isolate GK18)), Q9QR71; cell-free LANA-H2A/H2B peptide, fluorescence polarization; inhibition, % (test concentration not listed); 320,000 compounds, 0.6% hits; AID 2629, 2010; in the data active means inhibition mostly above about 10%, no sharp cut-off; inactive means mostly below about 6.7%
# Target sequence (Q9QR71 whole entry, looked up): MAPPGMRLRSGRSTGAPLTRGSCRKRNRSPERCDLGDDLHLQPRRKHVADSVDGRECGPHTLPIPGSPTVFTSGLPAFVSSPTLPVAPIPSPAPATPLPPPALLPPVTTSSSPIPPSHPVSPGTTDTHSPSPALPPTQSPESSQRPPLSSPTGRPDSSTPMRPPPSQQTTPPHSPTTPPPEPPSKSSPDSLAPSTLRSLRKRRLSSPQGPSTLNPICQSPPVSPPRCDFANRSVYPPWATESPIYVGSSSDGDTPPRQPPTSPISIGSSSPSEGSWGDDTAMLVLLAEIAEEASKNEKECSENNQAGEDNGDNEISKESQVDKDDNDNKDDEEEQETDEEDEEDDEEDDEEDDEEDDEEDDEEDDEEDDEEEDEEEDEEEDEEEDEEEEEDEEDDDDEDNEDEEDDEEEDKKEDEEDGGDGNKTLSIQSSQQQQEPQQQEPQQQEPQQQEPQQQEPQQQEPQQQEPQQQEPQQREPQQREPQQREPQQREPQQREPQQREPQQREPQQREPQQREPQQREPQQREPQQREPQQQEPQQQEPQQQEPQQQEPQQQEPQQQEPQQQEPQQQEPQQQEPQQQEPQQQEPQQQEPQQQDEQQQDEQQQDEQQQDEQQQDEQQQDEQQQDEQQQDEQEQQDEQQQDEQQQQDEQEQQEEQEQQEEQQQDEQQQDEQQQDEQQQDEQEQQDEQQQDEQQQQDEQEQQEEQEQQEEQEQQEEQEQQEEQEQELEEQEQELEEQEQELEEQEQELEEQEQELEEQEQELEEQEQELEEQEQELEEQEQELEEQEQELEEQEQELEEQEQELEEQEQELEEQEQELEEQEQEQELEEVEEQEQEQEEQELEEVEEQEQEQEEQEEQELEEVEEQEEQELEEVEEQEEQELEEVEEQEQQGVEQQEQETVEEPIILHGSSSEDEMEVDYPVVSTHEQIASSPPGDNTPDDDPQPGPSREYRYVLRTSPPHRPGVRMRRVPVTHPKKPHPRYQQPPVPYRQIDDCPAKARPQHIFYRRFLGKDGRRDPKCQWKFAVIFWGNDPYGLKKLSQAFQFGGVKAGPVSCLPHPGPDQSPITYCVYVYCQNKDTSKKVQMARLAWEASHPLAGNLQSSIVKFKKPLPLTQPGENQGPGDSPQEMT
# IDE cell inh = human IDE inhibitors in live cells, primary screen, fluorescence polarization, HEK cells, FAbetaB substrate; FAbetaB cleavage; inhibition, % at 5.59 µM; Insulin-degrading enzyme (Homo sapiens), P14735; 320,000 compounds, 0.41% hits;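 active means percent inhibition above the average of all tested compounds plus 3 SD, set per screening campaign, cut at about 16% in these data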;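 further: IDE supplied by intact live HEK cells; FP after avidin binding of uncleaved biotin substrate so inhibition keeps polarization high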
# IDE inh confirm = human IDE inhibitors in live cells, confirmation, fluorescence polarization, HEK cells, FAbetaB substrate | inhibition, % at 5.59 µM | FAbetaB cleavage | 1,200 compounds, 51% hits | shares compounds with IDE cell inh;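 active means mean inhibition across triplicate wells above the cutoff set by the earlier primary insulin-degrading enzyme screen, cut at about 16% in these data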
# HEK293 tox = cytotoxicity in HEK cells, cytotoxicity control for IDE inhibitor project, cell-based, luminescence; inhibition, % at 5.59 µM; AID 449730, 2010; shares compounds with IDE cell inh; HEK293 cytotoxicity, ATP luminescence; 1,200 compounds, 28% hits; in the data active means inhibition above about 22%
# IDE FP artifact = fluorescent or optically active artefacts, dose response, artefact control for IDE inhibitor project, biochemical, fluorescence polarization | shares compounds with IDE cell inh | FP counterscreen for fluorescent artifacts, IDE probe project | 30 tested, under 10 active | IC50, µM | AID 588718, 2011; call rule not given here
# Numbers stand for hits; n = inactive; u = inconclusive; x = no result shown.
SMILES,HDAC3 inhib,IDE cell activ,LANA-H2B inh,IDE cell inh,IDE inh confirm,HEK293 tox,others
Cc1cc(C)cc(NCc2cc(=O)oc3cc(-c4ccccc4)c(O)cc23)c1,n,n,n,n,x,x,
Cc1cc(=O)[nH]c(/N=C(\N)Nc2cccc3ccccc23)n1,n,n,n,16.4,n,n,
O=C(Cn1cnnn1)NC1CCCN(Cc2ccccc2F)C1 (stereo not drawn),n,n,n,n,x,x,
O=C(CCc1ccccc1)Nc1cc(C(=O)O)cc(C(=O)O)c1,n,n,n,n,x,x,
CC(=O)c1sc(N/N=C\c2c(O)ccc3ccccc23)nc1C,n,n,n,23.3,38.7,38.5,
CN(C)c1ccc(/C=C2\Oc3ccc(C#Cc4cccc(N)c4)cc3C2=O)cc1,n,n,n,43.8,49.0,n,
COc1ccc(N2CCN(c3nc4c(c(=O)n(C)c(=O)n4C)n3Cc3ccccc3)CC2)cc1,n,n,n,20.4,n,n,
CCCCC(=O)NC(c1ccc(Cl)cc1)c1ccc2cccnc2c1O (stereo not drawn),n,n,n,18.7,n,98.9,
COc1ccccc1NC(=O)c1ccc2c(c1)C(=O)N(Cc1ccco1)C2=O,n,n,n,x,x,x,
O=c1cccccc1NCc1ccccc1,n,n,n,n,x,x,
O=C(Nc1ccc2oc(-c3cccnc3)nc2c1)c1ccc2c(c1)OCCO2,n,n,n,17.7,18.1,n,IDE FP artifact=n
CCCCN1C(=O)C2Cc3c([nH]c4ccccc34)CN2C1=S (stereo not drawn),n,n,n,30.3,93.8,n,
CC(C)CC(=O)NC(c1cccs1)c1ccc2cccnc2c1O (stereo not drawn),n,n,n,16.6,n,106.1,
COc1ccc(/C=C/C(=O)Nc2ccccc2)cc1OC,n,n,n,n,x,x,
CCN(CC(=O)Nc1c(F)cccc1F)C(=O)c1ccc(OCc2c(C)noc2C)cc1,n,n,n,n,x,x,
Cc1cccc(S(=O)(=O)Nc2cccc3c2C(=O)c2ccccc2-3)c1,n,n,n,50.2,41.4,n,
COc1ccc(NC(=O)Cn2cnc3ccccc3c2=O)cc1OC,n,n,n,n,x,x,
COc1cc(/C=C(\C#N)c2nc3ccccc3[nH]2)ccc1OC(=O)c1ccco1,n,n,n,114.3,153.3,n,
COc1cccc(C(=O)NCC(=O)N2CCN(c3ccc(C(F)(F)F)cn3)CC2)c1,x,n,x,x,x,x,
N#C/C(=C\c1ccc(O)cc1)c1nc2ccccc2o1,n,n,n,42.8,118.6,n,
COc1cccc(Cl)c1NC(=O)N1CCN(c2cc(C)nc3ccccc23)CC1,n,n,n,27.9,21.9,22.7,
O=C(CNC(=O)c1sc2ccccc2c1Cl)NCc1cccnc1,n,n,n,18.8,n,n,
CCC(=O)N1CCN(c2nc(-c3ccc(Cl)cc3)cs2)CC1,n,n,n,17.9,n,n,
COc1cc(/C=C(\C#N)c2nc3ccccc3o2)ccc1O,n,n,n,87.6,83.9,n,
Cc1occc1C(=O)N1CCCC(CCC(=O)NCc2ccc(F)c(F)c2)C1 (stereo not drawn),n,n,n,n,x,x,
SMILES,HDAC3 inhib,IDE cell activ,LANA-H2B inh,IDE cell inh,IDE inh confirm,HEK293 tox,others
Cc1ccc(S(=O)(=O)Nc2cc(C(C(=O)OC(C)C)C(=O)C(F)(F)F)c(O)c3ccccc23)c(C)c1 (stereo not drawn),n,n,n,21.5,n,n,
Cc1c(NC(=O)OCCNC(=O)COc2c(Cl)cccc2Cl)sc(=S)n1C,n,n,n,n,x,x,
O=C(NC1CCCCC1)C(c1ccco1)N(C(=O)c1csnn1)c1cccc(Cl)c1 (stereo not drawn),n,n,n,n,x,x,
O=C(O)CCc1nnc(SCC(=O)Nc2cccc(C(F)(F)F)c2)[nH]c1=O,n,n,n,n,x,x,
O=C(O)c1ccc2c(=O)n3c(nc2c1)/C(=C/c1ccc(F)cc1)CC3,n,n,n,n,x,x,
Cc1ccc(Nc2ncnc(Cl)c2N)cc1,x,n,x,x,x,x,
CCOc1ccc(Oc2c(/C=N/NC(N)=O)c(C)nn2-c2ccccc2)cc1,n,n,n,n,x,x,
COc1ccc(C)cc1NCc1cc(=O)oc2cc(-c3ccccc3)c(O)cc12,n,n,n,19.6,n,n,
Cc1ccc(C)c(N/C=C(\C#N)c2nc3ccccc3o2)c1,n,n,n,n,x,x,
CC(=O)c1sc(N/N=C/c2cccc(O)c2)nc1C,n,n,n,n,x,x,
COc1ccc(NC(=O)c2sc3nc(-c4cccnc4)ccc3c2N)cc1OC,n,n,n,18.6,n,n,
O=C(Nc1ccc2oc(-c3ccccc3)nc2c1)c1ccc2c(c1)OCCO2,n,n,n,18.9,n,23.4,
C=CCN1C(=O)/C(=C/C=C2/N(CC)c3ccc(S(=O)(=O)N(C)C)cc3N2CC)SC1=S,n,n,n,22.3,160.4,39.3,
COc1ccc(C)cc1S(=O)(=O)N1CCOCC1,u,x,n,n,x,x,
Cc1ccc(C)c(NC(=O)CSc2nnc(-c3ccncc3)o2)c1,n,x,n,n,x,x,
CCOc1ccc(S(=O)(=O)N(CC(=O)NCc2cccnc2)c2ccc(F)cc2)cc1,n,n,n,n,x,x,
O=C(Nc1cccc(C(F)(F)F)c1)c1csc(Cc2cccc(C(F)(F)F)c2)n1,x,x,x,x,x,x,IDE FP artifact=n
COC(=O)CCCCC1SCC2NC(=O)NC21 (stereo not drawn),n,n,n,n,x,x,
O=C(O)c1ccc2c(=O)n3c(nc2c1)/C(=C/c1cccc(Cl)c1Cl)CCCC3,n,n,n,17.9,n,n,
CCN(CC)c1ccc(/C=C(/C#N)c2nc3ccccc3[nH]2)c(OC(C)C)c1,n,n,n,141.4,149.2,32.4,
O=C(C1=C(O)C(=O)N(CC2CCCO2)C1c1ccccc1)c1ccco1 (stereo not drawn),n,n,n,n,x,x,
Cc1cc(C)c2oc(C(=O)Nc3ccc(S(=O)(=O)Nc4nccs4)cc3)cc(=O)c2c1,n,n,n,22.1,n,n,
O=C(Nc1ccc2oc(-c3ccncc3)nc2c1)c1ccc2c(c1)OCCO2,n,n,n,17.2,n,33.0,
CC(C)CC[n+]1ccccc1/C=C/c1ccc(N(C)C)cc1,n,n,n,36.9,68.8,101.0,
